Source: PubChem BioAssay AID504592 (Broad Institute, 2011)
About 540 (49%) of roughly 1,100 compounds were called active. About 5% were inconclusive and are not listed. So high a share suggests a set chosen from earlier hits. These entries were drawn from the full list. Unmarked numbers belong to inactive results. Cut-off read from the data, not from the text of the source: active = inhibition above about 54%; inconclusive = no clear call, values can overlap the other calls; inactive = below that.

Assay: prion 5' UTR mRNA inhibition, cherry-pick retest (AID 504592)
Conditions: cell-based prion protein 5' UTR reporter, plate reader; at 2.5 µM; stronger effect = higher value
In the case of `Clc1ccc2nc(-c3ccccc3)nc(C(Cl)Cl)c2c1`, the inhibition is reported as 89.1% (active). For `CC(C)(C)c1ccc(Oc2ccc(N)cc2)cc1`, the inhibition was 85.6% (active). With `CN(CCO)c1ccc(/C=N/Nc2nncc3ccccc23)cc1` the inhibition was 72.6% (active). Work on `Oc1ccc(N2CCN(C(=S)NCc3ccccc3)CC2)cc1` yielded an inhibition of -21.4%. In the case of `Cc1ccc(-c2cn3cc(C)ccc3n2)cc1`, the inhibition is reported as 89.9% (active). In the case of `COc1cc([N+](=O)[O-])ccc1NC(=S)N1CCN(c2ccccn2)CC1`, the inhibition is reported as -10.7%. With `Cc1ccc(/C=N/NC(=O)COc2ccccc2-c2ccccc2)cc1` the inhibition was 87.8% (active). `Nc1ccc(OCC(O)C[n+]2ccc(CCS(=O)(=O)[O-])cc2)cc1` (stereo unspecified) showed an inhibition of -71.6%. With `COc1ccc(C2=Nn3c(nnc3-c3ccccc3OC)SC2)cc1OC1CCCC1` the inhibition was 79.2% (active). With `Cc1ccc(S(=O)(=O)Nc2nc3ccccc3s2)cc1[N+](=O)[O-]` the inhibition was 79.1% (active). With `CN(c1ccc2nc3ccccc3c(=O)n2n1)C1CCCCC1` the inhibition was 86.2% (active). `O=C(CSc1ncnc2sccc12)N1CCN(C(=O)c2cccs2)CC1` showed an inhibition of 9.5%. With `COc1cccc2c1C(=O)c1c(O)c3c(c(O)c1C2=O)CC(O)(C(C)=NNC(=O)c1ccc(Cl)c(Cl)c1)CC3OC1CC(N)C(O)C(C)O1` (stereo unspecified) the inhibition was 82.4% (active). For `COc1cc(SC)ccc1C(=O)Nc1nc(C)cs1`, the inhibition was 79% (active). For `CCCOC(=O)c1[nH]c2c(c1C)C(=O)CC(c1cccs1)C2` (stereo unspecified), the inhibition was 88.2% (active). For `CC(C)(C)C1CCc2c(sc3nc(SCC(N)=O)nc(N)c23)C1` (stereo unspecified), the inhibition was -25.3%. With `COc1ccc(C(=O)/C=C/Nc2ccccn2)cc1` the inhibition was 73.9% (active). In the case of `C/C(=N\NC(=O)c1cc2c(s1)CCC(C)C2)c1cccnc1` (stereo unspecified), the inhibition is reported as -16.9%. For `O=C(CN1C(=O)c2ccccc2S1(=O)=O)N1CCc2ccccc21`, the inhibition was 80% (active). `OCC1(Cc2ccccc2)CCN(Cc2cc3ccccc3o2)CC1` showed an inhibition of -6.23%. For `COc1ccc(OC)c(Cc2cnc3nc(N)nc(N)c3c2C)c1`, the inhibition was -3.64%. `O=C(Nc1ccc2c(c1)OCCO2)C1CCCC1` showed an inhibition of 33.2%. Work on `COc1cc(OC)cc(C(=O)N[C@H](C(=O)Nc2nc3ccccc3[nH]2)C(C)C)c1` yielded an inhibition of 44.9%. For `NC(=O)c1ccc(NC(=O)COC(=O)c2ccc([N+](=O)[O-])cc2)cc1`, the inhibition was 91.9% (active). For `O=C1[C@@H](c2ccccc2)[C@@H](c2ccccc2)N1c1cccnc1`, the inhibition was -4.06%. Work on `Cc1cc(NC(=O)/C=C/C(=O)N(CC(=O)NC2CCCC2)c2ccc(F)cc2)no1` yielded an inhibition of 15.5%. With `CCC(C)Cn1c(O)cc2nn(-c3nc4ccccc4s3)c(=O)c-2c1C` (stereo unspecified) the inhibition was 89.8% (active). In the case of `CN(NC(=O)c1ccccc1F)c1nc(C(F)(F)F)nc2ccccc12`, the inhibition is reported as 86.4% (active). Compound `CCOc1cc(NS(=O)(=O)c2ccc(OC)cc2)c(OCC)cc1NC(C)=O` has an inhibition of -19.5%. For `CC(=O)c1ccc(Oc2cc(C)nc(-n3nc(C)cc3C)n2)cc1`, the inhibition was 83.7% (active). In the case of `CC(=O)OC1C2(CC3N4C(=O)C5(CO)SSC4(CC31O)C(=O)N5C)OC(C)C(C)(C)C2=O` (stereo unspecified), the inhibition is reported as 98.2% (active). Compound `Cc1ccc2nc(-c3ccc(Br)cc3)cn2c1` has an inhibition of 40%. In the case of `CCn1c(=O)c(=O)[nH]c2c(=O)oc3ccc(S(=O)(=O)Nc4ccc(OC)cc4)cc3c21`, the inhibition is reported as -6.15%. For `C=CCOc1ccc(/C=C2\SC(=S)N(CCC(=O)O)C2=O)cc1`, the inhibition was 61.2% (active). With `Cc1cc(Nc2ccccc2)n(C(=O)c2ccc(N)cc2)n1` the inhibition was 12%. In the case of `CSc1nc(-c2ccccc2)nc(C(Cl)Cl)n1`, the inhibition is reported as 89.8% (active). With `COC(=O)Cc1[nH]n(-c2nc3ccccc3s2)c(=O)c1C(C)=Nc1ccc(OC)cc1` the inhibition was 80.6% (active). For `CC1Cc2ccccc2N1C(=O)c1cc2sccc2n1Cc1ccccc1` (stereo unspecified), the inhibition was -33.3%. With `CCC(C)(O)C(=O)OC1C(=O)OC2CC3C(C)=CC(=O)C(O)C3(C)C3C4(O)OCC23C1C(C)C4O` (stereo unspecified) the inhibition was 83% (active). Compound `CC12CCC3C(CCC4CC(=O)CCC43C)C1CC(=NO)C2=O` (stereo unspecified) has an inhibition of 0.372%. For `O=C(C1=C[C@H](c2coc3ccccc3c2=O)C[C@H](OCc2ccc(CO)cc2)O1)N1CCN(Cc2ccccc2)CC1`, the inhibition was -63.6%. With `COc1ccc(C(=O)Nc2ccccc2C(=O)N/N=C/c2ccc(O)c(OC)c2)cc1` the inhibition was 71.2% (active). For `Cc1ccc(CCC(=O)Nc2ncc(Cc3cc(Cl)ccc3Cl)s2)o1`, the inhibition was 89.3% (active). With `O=C1/C(=C\c2ccc([N+](=O)[O-])cc2)CS(=O)(=O)C/C1=C/c1ccc([N+](=O)[O-])cc1` the inhibition was 85.3% (active). With `Cc1ccc(-c2cccc([C@H]3[C@@H]4C=CC[C@@H](C)[C@@H]4C(=O)N3Cc3ccccc3)c2)cc1` the inhibition was -13.7%. With `COc1ccccc1N1CCN(C(=O)c2cc(=O)c3cc(C)cc(C)c3o2)CC1` the inhibition was 91.6% (active). With `O=C(NNC(=O)c1ccccc1O)c1ccccc1O` the inhibition was 62.2% (active). With `COC1C(O)C(C)OC(OC2CCC3(C=O)C(CCC4C3CCC3(C)C(C5=CC(=O)OC5)CCC43O)C2)C1O` (stereo unspecified) the inhibition was 91.9% (active). For `C=CCn1c(C)cc(C2=NNC(=NCC)SC2)c1C`, the inhibition was 95.3% (active). Compound `CCCCNS(=O)(=O)CCNCc1ccccc1OC` has an inhibition of -14.3%. In the case of `O=c1oc2ccccc2cc1-c1cn(-c2ccccc2)c(=S)[nH]1`, the inhibition is reported as 86.9% (active).
